Bioassay records: PubChem, National Center for Advancing Translational Sciences (NCATS)
The list is not random: actives were taken first. Their share in the collection is about 19%.
HT1080 IDH1KD tx = kills HT-1080 cells with IDH1 knockdown. HT-1080 IDH1 knockdown viability, ATP luminescence, 48 h. Potency, µM (top dose mostly 46.1 µM), hits mostly cytotoxic. 2% of 360,000 active. AID 686971
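Luminescent ATP read-out (CellTiter-Glo, 10 min at room temperature) after 48 h compound exposure at 37 °C gave viability of IDH1-knockdown HT-1080 cells. Activity was normalised to DMSO and cell-free wells, then fitted as concentration-response curves.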
TDP1 cell CPT = growth inhibition of DT40 Tdp1-/-;hTDP1 cells with camptothecin (screen for TDP1 inhibitors); 12% of 420,000 active; AID 686979; chicken DT40 Tdp1-/-;hTDP1 cells + 20 nM CPT, ATP luminescence, 48 h; Potency, µM (titrated, usually from 46.2 µM), actives largely listed as inhibitors; note: nearly all actives have a fitted effect of over 55% in size
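Cell growth measured by CellTiter-Glo luminescence after a minimum 48 h, 37 C compound exposure with 20 nM CPT in Tdp1-knockout DT40 cells stably expressing hTDP1, seeded 400/well; qHTS titration format.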
IL-1B inflam inh = inflammasome signaling inhibition, IL-1 beta readout; activity change, % at 57.5 µM; 4.7% of 360,000 active; THP-1 LPS/ATP IL-1B secretion, AlphaLISA, 16 h; active compounds read low; in the data active = activity change below about -50%; inconclusive = mostly about -30% to -49%
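Secreted IL-1B measured by AlphaLISA bead assay after 16 h compound exposure of THP-1 cells; compounds (final up to 57.5 uM) added 1 h before LPS (250 ng/mL) and ATP (1.25 mM) stimulation; lower signal means less secretion.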
HT1080NT lethal = kills 2HG-producing HT-1080-NT fibrosarcoma cells | HT-1080-NT fibrosarcoma viability, CellTiter-Glo ATP luminescence, 48 h | Potency, µM (top dose mostly 46.1 µM), hits mostly cytotoxic | 1.6% of 360,000 active;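 note: NT is the 2HG producing partner of a matched IDH1 knockdown line; nearly all actives have a fitted effect of over 55% in size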
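Read-out is CellTiter-Glo luminescence after 10 minutes at room temperature, following 48 hours' compound treatment of HT-1080-NT cells (750 cells/well, RPMI, 5% FBS, 37 degrees C).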
DT40 TDP1 no CPT = qHTS for Inhibitors of human tyrosyl-DNA phosphodiesterase 1 (TDP1): qHTS in cells in absence of CPT | DT40 Tdp1-/- hTDP1 cells, no CPT, ATP luminescence, 48 h | Potency, µM (doses to about 46.2 µM), hits mostly inhibitors | 15% of 420,000 active; note: nearly all actives have a fitted effect of over 55% in size
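Camptothecin absent (DMSO only). Human TDP1-complemented DT40 knockout cells, 400 cells/well, 37 °C for minimum 48 hr; ATP measured via CellTiter-Glo, 30 min dark incubation, luminescence.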
Each line names hits and unclear results; the compound was inactive in the other large screens. Unless noted, calls come from the whole dose curve; as a rule, active = well fitted curve in the direction sought with a large enough effect; inconclusive = small, poorly fitted or top-dose-only effect, or another doubt; inactive = no such curve, though single readings can be large; an effect the other way counts as inactive or inconclusive.

COc1ccccc1NC(=O)CCc1c(C)nc2c(-c3ccc(F)cc3)c(C)nn2c1C	TDP1 cell CPT 15µM, DT40 TDP1 no CPT inconclusive
C#Cc1ccc([C@@H]2C=C(C(=O)O)O[C@H](OCc3ccc(CO)cc3)C2)cc1	none
COc1ccc(CNC(=O)c2cnn(-c3ncc4c(n3)-c3ccccc3CC4)c2C)cc1OC	none (no result: HT1080 IDH1KD tx, IL-1B inflam inh, HT1080NT lethal)
O=C(Cc1ccsc1)NCC(=O)Nc1ccccc1Br	none
O=C(N/N=C/c1ccc(N2CCCCC2)o1)c1ccccc1[N+](=O)[O-]	HT1080 IDH1KD tx inconclusive, TDP1 cell CPT inconclusive, IL-1B inflam inh inconclusive, DT40 TDP1 no CPT inconclusive
Cc1ccccc1NC(=O)Cn1cc(S(=O)(=O)N2CCCC2)c(S(=O)(=O)N2CCCC2)c1	none (no result: HT1080 IDH1KD tx, IL-1B inflam inh, HT1080NT lethal)
COc1cccc(C2CC(OCCF)=CC(=O)O2)c1 (stereo not drawn)	TDP1 cell CPT inconclusive
COc1cc2c(cc1OC)C(C1C(=O)CC(C)(C)CC1=O)N(C(=O)CCl)CC2 (stereo not drawn)	none
Fc1ccccc1NC(=S)NNc1ncc(C(F)(F)F)cc1Cl	HT1080 IDH1KD tx inconclusive, TDP1 cell CPT inconclusive, HT1080NT lethal inconclusive, DT40 TDP1 no CPT 23µM
CCOc1ccccc1N1CCN(c2nc3ccccc3nc2C(C#N)C(=O)OC)CC1 (stereo not drawn)	TDP1 cell CPT 23.1µM, DT40 TDP1 no CPT 14.6µM
Cc1cc(C)c2nc(NC(=O)c3cccc(S(=O)(=O)N4CCc5ccccc54)c3)sc2c1	none
COC(=O)c1ccccc1NC(=O)C1CCCN(S(=O)(=O)c2ccc(OC)cc2)C1 (stereo not drawn)	TDP1 cell CPT 18µM, DT40 TDP1 no CPT 12µM
Cc1ccc(CC(Cc2nc3ccccc3[nH]2)c2nc3ccccc3[nH]2)cc1 (stereo not drawn)	TDP1 cell CPT 26.6µM, DT40 TDP1 no CPT 26.6µM (no result: HT1080 IDH1KD tx, IL-1B inflam inh, HT1080NT lethal)
O=C(COC(=O)Cc1ccc(Cl)cc1Cl)Nc1ccccc1OC(F)F	none
CCOC(=O)c1c(C)nn(-c2ccc(NC(=O)/C=C/C(=O)O)cc2)c1C	DT40 TDP1 no CPT 1.46µM
COc1ccccc1NC(=S)N(Cc1ccco1)Cc1cc2ccc(C)c(C)c2[nH]c1=O	HT1080 IDH1KD tx inconclusive, TDP1 cell CPT 0.58µM, HT1080NT lethal inconclusive, DT40 TDP1 no CPT 0.58µM
COc1cc(NC(=O)NC(C)(C(F)(F)F)C(F)(F)F)cc(OC)c1OC	DT40 TDP1 no CPT inconclusive
Cc1ccc(-c2ccc(CN3C(C(C)C)C(=O)N(Cc4cn(Cc5ccco5)nn4)CCS3(=O)=O)cc2)cc1 (stereo not drawn)	HT1080 IDH1KD tx inconclusive, TDP1 cell CPT 18µM, HT1080NT lethal inconclusive, DT40 TDP1 no CPT 18µM
COc1ccc(S(=O)(=O)Nc2cccc3c2O[C@@H](CN(C)Cc2ccc(C(=O)O)cc2)[C@@H](C)CN([C@H](C)CO)C3=O)cc1	none
O=C(Nc1ccccc1)c1ccc(CN2CCc3ccccc3C2)cc1	none
CCc1ccc(C(=O)CCC(=O)Nc2ccc(OC)c(S(=O)(=O)N3CCCCC3)c2)cc1	TDP1 cell CPT inconclusive
CCOC(=O)C1CCN(c2ncnc3nc[nH]c23)CC1	IL-1B inflam inh -56
Cc1cc(OCC(=O)Nc2sc3c(c2C#N)CC(C)(C)NC3(C)C)c(C(C)C)cc1Cl	TDP1 cell CPT inconclusive, DT40 TDP1 no CPT 16µM
CCc1nc2ccc(C(=O)Nc3cccc(OCC(=O)N(C)C)c3)cn2c1N(CC)CCOC	HT1080 IDH1KD tx inconclusive, TDP1 cell CPT 16µM, DT40 TDP1 no CPT 16µM
O=C(c1ccc(Cl)cc1)c1oc2ccccc2c1CS(=O)(=O)c1ccccc1	TDP1 cell CPT inconclusive, DT40 TDP1 no CPT inconclusive
COc1cc(CN2CCCC(n3cc(C(=O)N4CCCC4)nn3)C2)cc(OC)c1 (stereo not drawn)	none (no result: HT1080 IDH1KD tx, IL-1B inflam inh, HT1080NT lethal)
CCOC(=O)c1c(NC(=O)CN2C(=O)NC(C)(c3ccc(Cl)cc3)C2=O)sc(C(=O)NC)c1C (stereo not drawn)	TDP1 cell CPT 23µM, DT40 TDP1 no CPT 12µM
O=C(c1ccc(NS(=O)(=O)c2ccc(Cl)c(Cl)c2)cc1)N1CCOCC1	none
CCOC(=O)[C@]12CCCC=C1N(Cc1ccc(Cl)cc1Cl)C(=O)[C@H](CC(=O)NCC13CC4CC(CC(C4)C1)C3)C2	HT1080 IDH1KD tx inconclusive, TDP1 cell CPT inconclusive, DT40 TDP1 no CPT 18.4µM
CCCC(=O)NC(c1ccc(OC)cc1)c1ccc2cccnc2c1O (stereo not drawn)	HT1080 IDH1KD tx inconclusive, TDP1 cell CPT 2.31µM, DT40 TDP1 no CPT 2.59µM
N/C(=N\OC(=O)/C=C/c1ccccc1)c1ccccn1	none
CC(C)C(=O)N1CCN(c2ccccc2NC(=O)c2cc([N+](=O)[O-])ccc2N2CCOCC2)CC1	TDP1 cell CPT inconclusive, DT40 TDP1 no CPT 13µM
CC(C)Oc1ccc(CNC(=O)c2cnc3sc(N4CCCCCC4)nn3c2=O)cc1	none (no result: HT1080 IDH1KD tx, IL-1B inflam inh, HT1080NT lethal)
O=[N+]([O-])c1ccc(N2CCN(c3ccc(Cl)nn3)CC2)cc1NC1CC1	none
O=C(O)CCCNc1ccc([N+](=O)[O-])c(NCCCC(=O)O)n1	none
C(=C\c1ccccc1)/CN1CCN(c2ncnc3c2oc2ccccc23)CC1	HT1080 IDH1KD tx inconclusive, TDP1 cell CPT 18µM, HT1080NT lethal inconclusive, DT40 TDP1 no CPT 18µM
